Measurements reported in article PMC11006913.
Substitutions are numbered along the chain they refer to.

Legend:
Assay in all cases: PBM; 200 nM protein, PBS
Conditions in all cases: dsDNA, one strand shown
HOXA4 [1] = biological target: HOXA4 (Homo sapiens, UniProt Q00056 201-287, W262R)
HOXA7 [2] = biological target: HOXA7 (Homo sapiens, UniProt P31268 116-202)
HOXA4 [3] = biological target: HOXA4 (Homo sapiens, UniProt Q00056 201-287)
VAX1 = VAX1 (Homo sapiens, UniProt Q5SQQ9 86-172)
HOXA2 [4] = biological target: HOXA2 (Homo sapiens, UniProt O43364 129-215, Y150S)
HOXA2 (Homo sapiens, UniProt O43364 129-215, Y150S), sequence (O43364 129-215 Y150S): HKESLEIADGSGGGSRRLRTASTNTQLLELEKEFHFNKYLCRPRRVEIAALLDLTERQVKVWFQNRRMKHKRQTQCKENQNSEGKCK

HOXA7 [5] = biological target: HOXA7 (Homo sapiens, UniProt P31268 116-202, W177C)
HOXA7 (Homo sapiens, UniProt P31268 116-202, W177C), sequence (P31268 116-202 W177C): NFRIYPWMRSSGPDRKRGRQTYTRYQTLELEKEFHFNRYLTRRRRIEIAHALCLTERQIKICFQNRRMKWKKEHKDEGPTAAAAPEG

HOXA2 [6] = biological target: HOXA2 (Homo sapiens, UniProt O43364 129-215)
HOXA2 (Homo sapiens, UniProt O43364 129-215), sequence (O43364 129-215): as the sequence (O43364 129-215 Y150S) above, with S22Y counted along it

HOXB6 = HOXB6 (Homo sapiens, UniProt P17509 132-218)
HOXB6, sequence (P17509 132-218): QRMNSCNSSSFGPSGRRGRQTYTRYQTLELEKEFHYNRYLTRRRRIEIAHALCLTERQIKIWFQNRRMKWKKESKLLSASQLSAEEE

HOXB9 [7] = biological target: HOXB9 (Homo sapiens, UniProt P17482 171-250, T197M)
HOXB9 (Homo sapiens, UniProt P17482 171-250, T197M), sequence (P17482 171-250 T197M): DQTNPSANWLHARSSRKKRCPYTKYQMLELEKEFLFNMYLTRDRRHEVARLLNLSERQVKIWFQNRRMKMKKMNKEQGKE

VENTX = biological target: T1, VENTX (Homo sapiens, UniProt O95231 78-163)
T1 sequence: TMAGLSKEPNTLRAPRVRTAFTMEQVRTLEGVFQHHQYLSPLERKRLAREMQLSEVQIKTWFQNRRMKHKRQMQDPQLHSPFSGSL

PAX4 [8] = biological target: T2, PAX4 (Homo sapiens, UniProt O43316 9-242)
T2 sequence: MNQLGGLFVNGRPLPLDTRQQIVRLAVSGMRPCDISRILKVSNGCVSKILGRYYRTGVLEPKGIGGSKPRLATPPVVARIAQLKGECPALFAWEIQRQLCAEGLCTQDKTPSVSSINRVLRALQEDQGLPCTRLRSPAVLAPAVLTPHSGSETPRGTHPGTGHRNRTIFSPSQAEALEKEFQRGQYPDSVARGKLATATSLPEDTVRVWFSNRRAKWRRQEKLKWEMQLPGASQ

HOXC10 = HOXC10 (Homo sapiens, UniProt Q9NYD6 254-340, K271E)
HOXC10, sequence (Q9NYD6 254-340 K271E): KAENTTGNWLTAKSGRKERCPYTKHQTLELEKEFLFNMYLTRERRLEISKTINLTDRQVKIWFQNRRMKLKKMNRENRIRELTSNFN

HOXB9 [9] = biological target: HOXB9 (Homo sapiens, UniProt P17482 171-250, R186Q)
HOXB9 (Homo sapiens, UniProt P17482 171-250, R186Q), sequence (P17482 171-250 R186Q): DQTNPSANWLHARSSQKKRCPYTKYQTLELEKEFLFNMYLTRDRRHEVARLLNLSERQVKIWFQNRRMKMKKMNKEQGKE

HOXC9 [10] = biological target: HOXC9 (Homo sapiens, UniProt P31274 178-260, R222W)
HOXC9 (Homo sapiens, UniProt P31274 178-260, R222W), sequence (P31274 178-260 R222W): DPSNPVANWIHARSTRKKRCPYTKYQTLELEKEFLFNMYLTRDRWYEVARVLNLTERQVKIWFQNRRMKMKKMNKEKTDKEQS

PAX4 [11] = biological target: T3, PAX4 (Homo sapiens, UniProt O43316 9-242, R227W)
T3 sequence: T2 sequence with R219W

HOXC9 [12] = biological target: HOXC9 (Homo sapiens, UniProt P31274 178-260, K195R)
HOXC9 (Homo sapiens, UniProt P31274 178-260, K195R), sequence (P31274 178-260 K195R): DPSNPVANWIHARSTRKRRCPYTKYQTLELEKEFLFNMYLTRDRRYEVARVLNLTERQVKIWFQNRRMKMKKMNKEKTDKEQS

HOXB9 [13] = biological target: HOXB9 (Homo sapiens, UniProt P17482 171-250)
HOXB9 (Homo sapiens, UniProt P17482 171-250), sequence (P17482 171-250): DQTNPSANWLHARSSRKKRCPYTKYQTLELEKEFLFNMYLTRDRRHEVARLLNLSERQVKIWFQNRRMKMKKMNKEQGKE

HOXC9 [14] = biological target: HOXC9 (Homo sapiens, UniProt P31274 178-260, R193K)
HOXC9 (Homo sapiens, UniProt P31274 178-260, R193K), sequence (P31274 178-260 R193K): as the sequence (P31274 178-260 R222W) above, with R16K, W45R counted along it

HOXC9 [15] = biological target: HOXC9 (Homo sapiens, UniProt P31274 178-260)
HOXC9 (Homo sapiens, UniProt P31274 178-260), sequence (P31274 178-260): as the sequence (P31274 178-260 R222W) above, with W45R counted along it

VAX1, sequence (Q5SQQ9 86-172): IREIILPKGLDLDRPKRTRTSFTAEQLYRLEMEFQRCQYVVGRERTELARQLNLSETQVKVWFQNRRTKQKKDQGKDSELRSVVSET
HOXA7 (Homo sapiens, UniProt P31268 116-202), sequence (P31268 116-202): as the sequence (P31268 116-202 W177C) above, with C62W counted along it
HOXA4 (Homo sapiens, UniProt Q00056 201-287), sequence (Q00056 201-287): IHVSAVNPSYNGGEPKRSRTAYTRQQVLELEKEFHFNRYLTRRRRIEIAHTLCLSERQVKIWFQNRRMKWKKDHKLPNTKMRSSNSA
HOXA4 (Homo sapiens, UniProt Q00056 201-287, W262R), sequence (Q00056 201-287 W262R): as the sequence (Q00056 201-287) above, with W62R counted along it

For GTAATTGA, the binding signal (HOXA4 [1]) was 10.4 upbm affinity estimate (log intensity, higher = more binding, comparable within an allelic series), the binding signal (HOXA7 [2]) was 11.2 upbm affinity estimate (log intensity, higher = more binding, comparable within an allelic series) and the binding signal (HOXA4 [3]) was 13.5 upbm affinity estimate (log intensity, higher = more binding, comparable within an allelic series). For the same sequence, the binding signal (VAX1) was 12.8 upbm affinity estimate (log intensity, higher = more binding, comparable within an allelic series), the binding signal (HOXA2 [4]) was 10.7 upbm affinity estimate (log intensity, higher = more binding, comparable within an allelic series) and the binding signal (HOXA7 [5]) was 8.88 upbm affinity estimate (log intensity, higher = more binding, comparable within an allelic series). For the same sequence, the binding signal (HOXA2 [6]) was 12.1 upbm affinity estimate (log intensity, higher = more binding, comparable within an allelic series).
For CAATTATG, the binding signal (HOXB6) was 11.7 upbm affinity estimate (log intensity, higher = more binding, comparable within an allelic series).
CCAATTAA was tested, and the binding signal (HOXB9 [7]) was 10 upbm affinity estimate (log intensity, higher = more binding, comparable within an allelic series), the binding signal (HOXA4 [1]) was 10.6 upbm affinity estimate (log intensity, higher = more binding, comparable within an allelic series) and the binding signal (VENTX) was 12.9 upbm affinity estimate (log intensity, higher = more binding, comparable within an allelic series). The binding signal (HOXA7 [2]) was 11.5 upbm affinity estimate (log intensity, higher = more binding, comparable within an allelic series), the binding signal (PAX4 [8]) was 12.3 upbm affinity estimate (log intensity, higher = more binding, comparable within an allelic series) and the binding signal (HOXA4 [3]) was 13.6 upbm affinity estimate (log intensity, higher = more binding, comparable within an allelic series). For the same sequence, the binding signal (HOXC10) was 11.9 upbm affinity estimate (log intensity, higher = more binding, comparable within an allelic series), the binding signal (VAX1) was 13 upbm affinity estimate (log intensity, higher = more binding, comparable within an allelic series) and the binding signal (HOXB9 [9]) was 11.4 upbm affinity estimate (log intensity, higher = more binding, comparable within an allelic series). The binding signal (HOXC9 [10]) was 11.1 upbm affinity estimate (log intensity, higher = more binding, comparable within an allelic series), the binding signal (PAX4 [11]) was 11 upbm affinity estimate (log intensity, higher = more binding, comparable within an allelic series) and the binding signal (HOXA2 [4]) was 10.8 upbm affinity estimate (log intensity, higher = more binding, comparable within an allelic series). For the same sequence, the binding signal (HOXA7 [5]) was 8.83 upbm affinity estimate (log intensity, higher = more binding, comparable within an allelic series), the binding signal (HOXA2 [6]) was 12.2 upbm affinity estimate (log intensity, higher = more binding, comparable within an allelic series) and the binding signal (HOXB6) was 11.9 upbm affinity estimate (log intensity, higher = more binding, comparable within an allelic series).
For AAATTAAT, the binding signal (HOXB9 [7]) was 10.1 upbm affinity estimate (log intensity, higher = more binding, comparable within an allelic series), the binding signal (HOXA4 [1]) was 10.6 upbm affinity estimate (log intensity, higher = more binding, comparable within an allelic series) and the binding signal (HOXC9 [12]) was 12.6 upbm affinity estimate (log intensity, higher = more binding, comparable within an allelic series). For the same sequence, the binding signal (HOXA7 [2]) was 11.3 upbm affinity estimate (log intensity, higher = more binding, comparable within an allelic series), the binding signal (PAX4 [8]) was 12.4 upbm affinity estimate (log intensity, higher = more binding, comparable within an allelic series) and the binding signal (HOXB9 [13]) was 11.8 upbm affinity estimate (log intensity, higher = more binding, comparable within an allelic series). The binding signal (HOXC9 [14]) was 12.5 upbm affinity estimate (log intensity, higher = more binding, comparable within an allelic series), the binding signal (HOXA4 [3]) was 13.6 upbm affinity estimate (log intensity, higher = more binding, comparable within an allelic series) and the binding signal (VAX1) was 12.7 upbm affinity estimate (log intensity, higher = more binding, comparable within an allelic series). The binding signal (HOXB9 [9]) was 11.5 upbm affinity estimate (log intensity, higher = more binding, comparable within an allelic series), the binding signal (PAX4 [11]) was 11.1 upbm affinity estimate (log intensity, higher = more binding, comparable within an allelic series) and the binding signal (HOXA7 [5]) was 8.83 upbm affinity estimate (log intensity, higher = more binding, comparable within an allelic series). The binding signal (HOXB6) was 11.8 upbm affinity estimate (log intensity, higher = more binding, comparable within an allelic series).
For CCCTACGG, the binding signal (HOXA4 [1]) was 9.76 upbm affinity estimate (log intensity, higher = more binding, comparable within an allelic series), the binding signal (HOXC9 [12]) was 9.6 upbm affinity estimate (log intensity, higher = more binding, comparable within an allelic series) and the binding signal (VENTX) was 8.36 upbm affinity estimate (log intensity, higher = more binding, comparable within an allelic series). The binding signal (HOXC9 [15]) was 9.63 upbm affinity estimate (log intensity, higher = more binding, comparable within an allelic series), the binding signal (HOXC9 [14]) was 9.67 upbm affinity estimate (log intensity, higher = more binding, comparable within an allelic series) and the binding signal (HOXA4 [3]) was 9.86 upbm affinity estimate (log intensity, higher = more binding, comparable within an allelic series). The binding signal (HOXC9 [10]) was 9.62 upbm affinity estimate (log intensity, higher = more binding, comparable within an allelic series).
With GCAAGGGC the binding signal (HOXA4 [1]) was 9.8 upbm affinity estimate (log intensity, higher = more binding, comparable within an allelic series) and the binding signal (HOXA4 [3]) was 9.73 upbm affinity estimate (log intensity, higher = more binding, comparable within an allelic series).
With CAATTAAC the binding signal (HOXB9 [7]) was 9.98 upbm affinity estimate (log intensity, higher = more binding, comparable within an allelic series), the binding signal (HOXA4 [1]) was 10.6 upbm affinity estimate (log intensity, higher = more binding, comparable within an allelic series) and the binding signal (HOXC9 [12]) was 12.5 upbm affinity estimate (log intensity, higher = more binding, comparable within an allelic series). The binding signal (VENTX) was 12.8 upbm affinity estimate (log intensity, higher = more binding, comparable within an allelic series), the binding signal (HOXA7 [2]) was 11.5 upbm affinity estimate (log intensity, higher = more binding, comparable within an allelic series) and the binding signal (PAX4 [8]) was 12.1 upbm affinity estimate (log intensity, higher = more binding, comparable within an allelic series). The binding signal (HOXC9 [15]) was 12.6 upbm affinity estimate (log intensity, higher = more binding, comparable within an allelic series), the binding signal (HOXC9 [14]) was 12.5 upbm affinity estimate (log intensity, higher = more binding, comparable within an allelic series) and the binding signal (HOXA4 [3]) was 13.9 upbm affinity estimate (log intensity, higher = more binding, comparable within an allelic series). The binding signal (HOXC10) was 11.8 upbm affinity estimate (log intensity, higher = more binding, comparable within an allelic series), the binding signal (VAX1) was 13 upbm affinity estimate (log intensity, higher = more binding, comparable within an allelic series) and the binding signal (HOXB9 [9]) was 11.4 upbm affinity estimate (log intensity, higher = more binding, comparable within an allelic series). For the same sequence, the binding signal (HOXC9 [10]) was 10.9 upbm affinity estimate (log intensity, higher = more binding, comparable within an allelic series), the binding signal (PAX4 [11]) was 10.8 upbm affinity estimate (log intensity, higher = more binding, comparable within an allelic series) and the binding signal (HOXA2 [4]) was 10.8 upbm affinity estimate (log intensity, higher = more binding, comparable within an allelic series). For the same sequence, the binding signal (HOXA7 [5]) was 8.75 upbm affinity estimate (log intensity, higher = more binding, comparable within an allelic series), the binding signal (HOXA2 [6]) was 12.3 upbm affinity estimate (log intensity, higher = more binding, comparable within an allelic series) and the binding signal (HOXB6) was 12 upbm affinity estimate (log intensity, higher = more binding, comparable within an allelic series).
